# Data from PubChem BioAssay.
# Inconclusive results are not listed. Active and inactive are the calls of the source. Cut-off read from the data, not from the text of the source, unless noted: active = inhibition above about 80%; inactive = the rest.
# What was measured:
# [1] = growth inhibition of DIPG glioma cells, dose response, cell-based, SU-DIPG-XVII, MIPE5.0, CellTiter-Glo, qHTS (AID 1347060; cut-off not given, nearly all actives have AC50 up to about 26 µM;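 note: cells exposed to compound for 48 hours before viability readout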); conditions: SU-DIPG-XVII viability, CellTiter-Glo ATP luminescence
# [2] = growth inhibition of DIPG glioma cells, dose response, cell-based, JHH-DIPG-1, MIPE4.0, CellTiter-Glo, qHTS (AID 1347062; cut-off not given, nearly all actives have AC50 up to about 27 µM;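 note: cells exposed to compound for two days before readout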); conditions: JHH-DIPG-1 viability, CellTiter-Glo ATP luminescence
# [3] = growth inhibition of DIPG glioma cells, dose response, cell-based, SU-DIPG-IV, MIPE4.0, CellTiter-Glo, qHTS (AID 1347063; cut-off not given, nearly all actives have AC50 up to about 30 µM;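 note: compound exposure lasted 48 hours before the viability readout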); conditions: SU-DIPG-IV viability, CellTiter-Glo ATP luminescence
# [4] = viability loss in pontine glioma line – cell-based, SU-DIPG-XXV, MIPE5.0, CellTiter-Glo, qHTS, dose response (AID 1347065; cut-off not given, nearly all actives have AC50 up to about 26 µM;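 note: cells exposed to compound for 48 hours before ATP readout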); conditions: CellTiter-Glo ATP luminescence
# [5] = sensitizers of A549 cells to miR-34 induction, primary screen, imaging, A549 dox-inducible miR-34, nuclei and caspase counts (AID 1347080;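 active = compounds whose cell count with miR-34 switched on is under 0.7 times the count with it off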); conditions: A549 miR-34 inducible, Hoechst nuclei count, 48 h
# [6] = survival rescue of mitochondrial mutant cells in low glucose, primary screen, MELAS cybrids, Rieske KO mouse fibroblasts, CellTiter-Glo (AID 1508586;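 active = mean z-score across replicates of 1.96 or higher in either the MELAS or the Rieske mutant cell line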;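 note: z relative to plate mean and SD of compound and empty wells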)
# [7] = LFS_MB_P medulloblastoma growth inhibition, cell-based, chromothripsis tumors, cisplatin or BGB combos (AID 1671449); conditions: LFS_MB_P medulloblastoma cells;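 note: cells exposed for 96 hours; 0% = vehicle DMSO and 100% = killing by high DMSO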
# [8] = HDN33 neuroblastoma growth inhibition, cell-based, chromothripsis tumors, cisplatin or BGB combos (AID 1671450); conditions: HDN33 neuroblastoma cells, stronger effect = higher value;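 note: cells exposed to compound for four days; 0% = vehicle DMSO and 100% = cell killing by high DMSO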
# [9] = ICB984 medulloblastoma cell growth inhibition, synergistic combos for chromothripsis tumors, cisplatin or BGB combos (AID 1671451; call rule not given here;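 note: cells exposed for 96 hours before readout; 0% = vehicle DMSO and 100% = killing by high DMSO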); conditions: ICB984 medulloblastoma cells, drug combinations, stronger effect = higher value
# [10] = HTB85 osteosarcoma cell growth inhibition, synergistic combos for chromothripsis tumors, BGB or cisplatin IC20 combos (AID 1671453); conditions: HTB85 osteosarcoma cells, drug combinations, stronger effect = higher value;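 note: cells exposed for 96 hours before readout; 0% = vehicle DMSO and 100% = high DMSO killing control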
# [11] = MDA-MB-436 breast carcinoma cell growth inhibition, synergistic combos for chromothripsis tumors, BGB or cisplatin combos (AID 1671458; call rule not given here;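 note: cells exposed for 96 hours; 0% = vehicle DMSO and 100% = killing by high DMSO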); conditions: MDA-MB-436 breast carcinoma growth inhibition, drug combinations, stronger effect = higher value
# [12] = growth inhibition of BT084 medulloblastoma cells, cell-based, ICGC_MB145, cisplatin and BGB IC40 combos (AID 1671461); conditions: drug combinations, stronger effect = higher value;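 note: cells exposed to drugs for 96 hours; 0% = vehicle DMSO and 100% = high DMSO full killing control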
# [13] = growth inhibition of RCMB18 medulloblastoma cells, cell-based, cisplatin and BGB IC40 combos (AID 1671462); conditions: stronger effect = higher value;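 note: cells exposed to compound for four days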
# [14] = growth inhibition of CRL1545 osteosarcoma cells, cell-based, cisplatin and BGB IC20 combos (AID 1671464); conditions: stronger effect = higher value;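 note: cells exposed to compound for 96 hours before readout; 0% = vehicle DMSO and 100% = high DMSO killing control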
# [15] = measured here: with BGB IC20 combination, at 0.5 µM
# [16] = measured here: with cisplatin IC20 combination, at 0.5 µM
smiles,measurement,setting,value
CN(C)CCN1C(=O)c2cccc3cc(N)cc(c23)C1=O,AC50,[1],20.9 µM (active)
same,AC50,[2],23.5 µM (active)
same,AC50,[3],18.7 µM (active)
same,AC50,[4],18.6 µM (active)
same,fold change,"[5]; stronger effect = lower value, cell number ratio, induced over uninduced",1.2 (inactive)
same,fold change,[5]; measured here: relative caspase fold change +Dox/-Dox,0.74
same,cell count,"[5]; measured here: total cells with miR-34 induction, stronger effect = lower value",1750
same,cell count,[5]; measured here: total cells without miR-34 induction,1460
same,z-score,"[6]; MELAS cybrid survival, CellTiter-Glo 48 h, stronger effect = higher value",-0.14 (inactive)
same,z-score,"[6]; Rieske KO mouse fibroblast survival, CellTiter-Glo 72 h",-0.182
same,inhibition,"[7]; at 0.5 µM, stronger effect = higher value",-4.37% (inactive)
same,inhibition,"[7]; measured here: combination with BGB IC20, at 0.005 µM",-27.8%
same,inhibition,"[7]; measured here: combination with BGB IC40, at 0.005 µM",-17.6%
same,inhibition,"[7]; measured here: combination with BGB IC40, at 0.05 µM",-30.5%
same,inhibition,"[7]; measured here: combination with cisplatin, at 0.5 µM, stronger effect = higher value",-36.3%
same,inhibition,"[7]; measured here: combination with cisplatin, at 5 µM, stronger effect = higher value",4.24%
same,inhibition,"[8]; BGB combo, at 5 µM",41.4%
same,inhibition,[8]; at 0.5 µM,-23.5% (inactive)
same,inhibition,"[8]; cisplatin combo, at 5 µM",48.1%
same,inhibition,[8]; [15],-27.7%
same,inhibition,[8]; [16],-18.1%
same,inhibition,"[8]; single agent, at 5 µM",62.5%
same,inhibition,"[9]; BGB IC20 combo, at 0.005 µM",-11.5%
same,inhibition,"[9]; BGB IC40 combo, at 0.005 µM",-22.2%
same,inhibition,"[9]; BGB IC40 combo, at 0.05 µM",-11.5%
same,inhibition,[9]; at 0.5 µM,-22.6% (inactive)
same,inhibition,"[9]; cisplatin combo, at 0.05 µM",-15.5%
same,inhibition,"[9]; cisplatin combo, at 0.5 µM",-16.6%
same,inhibition,"[9]; cisplatin combo, at 5 µM",-25.7%
same,inhibition,"[9]; measured here: 5 uM single agent, at 5 µM",-8.29%
same,inhibition,[10]; at 0.5 µM,-12.9% (inactive)
same,inhibition,"[10]; measured here: with BGB IC20, at 0.5 µM",-26.5%
same,inhibition,"[10]; measured here: with BGB IC20, at 5 µM",10.3%
same,inhibition,"[10]; measured here: with cisplatin IC20, at 0.5 µM",-16.4%
same,inhibition,"[10]; measured here: with cisplatin IC20, at 5 µM",6%
same,inhibition,"[10]; single agent, at 5 µM",33.7%
same,inhibition,[11]; at 0.5 µM,-8.14% (inactive)
same,inhibition,"[11]; measured here: BGB combination, at 0.5 µM",-8.98%
same,inhibition,"[11]; measured here: BGB combination, at 5 µM",10.1%
same,inhibition,"[11]; measured here: cisplatin combination, at 0.5 µM",-20.8%
same,inhibition,"[11]; measured here: cisplatin combination, at 5 µM",21.8%
same,inhibition,[12]; at 0.5 µM,-6.16% (inactive)
same,inhibition,"[12]; cisplatin combination, at 0.5 µM",-21.8%
same,inhibition,"[12]; cisplatin combination, at 5 µM",-12.3%
same,inhibition,"[12]; measured here: BGB IC40 combination 0.05 uM, at 0.05 µM",-42.3%
same,inhibition,"[12]; single agent, at 5 µM",-40.8%
same,inhibition,[13]; at 0.5 µM,-2.53% (inactive)
same,inhibition,"[13]; cisplatin combo, at 5 µM",-21%
same,inhibition,"[13]; measured here: BGB IC40 combination, at 0.05 µM",-28.2%
same,inhibition,"[13]; measured here: combination with cisplatin, at 0.5 µM",2.14%
same,inhibition,"[13]; single agent, at 5 µM",-32.9%
same,inhibition,[14]; at 0.5 µM,-31.5% (inactive)
same,inhibition,[14]; [15],-17.6%
same,inhibition,[14]; [16],-40.7%
same,inhibition,"[14]; single agent, at 0.05 µM",-14.5%
same,inhibition,"[14]; single agent, at 5 µM",59.5%
